An excerpt weighted towards active compounds, which were near 5.2% of everything screened.
ALR H2O2 inh: inhibitors of human ALR sulfhydryl oxidase, primary screen, biochemical, H2O2 detection, HRP-luminol luminescence, single point; FAD-linked sulfhydryl oxidase ALR (Homo sapiens), P55789; inhibition, % (test concentration not listed); 3.8% of 290,000 active; AID 485317, 2010; purified ALR, DTT oxidation;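 active = mean replicate inhibition above about 79%, with every replicate also reaching it, limit read from the data; inconclusive = only one of the two criteria met; inactive = mean below limit and not every replicate reaching it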
APOBEC3G inh: APOBEC3G DNA deaminase inhibitors, primary screen, biochemical, fluorescence, single-stranded DNA substrate, uHTS; recombinant A3G, ssDNA deamination FAM/TAMRA fluorescence; inhibition, % at 20 µM; 0.28% of 330,000 active; AID 493012, 2011;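 active = inhibition of at least 40% at 20 µM, with no more than 30% in the related APOBEC3A deaminase screen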
M18AAP inhibitor: PfM18AAP inhibitors, malaria aminopeptidase, primary screen, biochemical, QFRET, recombinant enzyme; 1.2% of 290,000 active; inhibition, % at 7.35 µM; H-Glu-NHMec fluorogenic cleavage; M18 aspartyl aminopeptidase (Plasmodium falciparum 3D7);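 active = inhibition above the campaign mean inhibition over all tested compounds plus 3 SD, cut at about 28% in these data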
NRP1-CendR mod: modulators of CendR peptide binding to NRP-1, primary screen, biochemical, fluorescence polarization, uHTS | Neuropilin-1 (Homo sapiens), O14786 | FAM-RPARPAR peptide binding to NRP-1 | inhibition, % at 25 µM | 0.85% of 360,000 active;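 active = inhibition or corrected inhibition above about 18%, plus a signal ratio from 0.5 to 1.5, limit read from the data, passing the limit was not always enough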
Target sequence (O14786 whole entry, looked up): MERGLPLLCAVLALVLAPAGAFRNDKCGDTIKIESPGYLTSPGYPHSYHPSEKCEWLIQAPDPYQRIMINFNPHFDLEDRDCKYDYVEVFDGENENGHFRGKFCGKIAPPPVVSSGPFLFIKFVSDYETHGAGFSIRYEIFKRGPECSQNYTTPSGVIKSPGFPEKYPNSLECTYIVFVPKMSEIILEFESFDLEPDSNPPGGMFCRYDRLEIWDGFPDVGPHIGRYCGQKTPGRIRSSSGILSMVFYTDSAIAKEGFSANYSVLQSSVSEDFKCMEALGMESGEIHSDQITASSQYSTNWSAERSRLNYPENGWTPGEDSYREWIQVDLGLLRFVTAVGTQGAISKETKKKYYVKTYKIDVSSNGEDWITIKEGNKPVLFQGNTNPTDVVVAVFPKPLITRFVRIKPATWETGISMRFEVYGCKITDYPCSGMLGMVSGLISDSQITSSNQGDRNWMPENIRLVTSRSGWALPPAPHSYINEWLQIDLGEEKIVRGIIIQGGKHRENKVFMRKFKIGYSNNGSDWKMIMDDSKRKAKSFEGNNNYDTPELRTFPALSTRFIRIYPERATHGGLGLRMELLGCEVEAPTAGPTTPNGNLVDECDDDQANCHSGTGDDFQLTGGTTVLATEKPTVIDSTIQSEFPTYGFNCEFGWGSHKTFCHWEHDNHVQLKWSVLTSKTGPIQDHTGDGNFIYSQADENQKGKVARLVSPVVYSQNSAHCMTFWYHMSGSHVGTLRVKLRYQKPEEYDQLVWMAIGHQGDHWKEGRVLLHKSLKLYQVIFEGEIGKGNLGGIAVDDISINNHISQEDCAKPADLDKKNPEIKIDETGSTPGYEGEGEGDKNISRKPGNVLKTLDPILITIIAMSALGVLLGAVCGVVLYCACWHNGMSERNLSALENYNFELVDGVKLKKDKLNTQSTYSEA
A3A deaminase: APOBEC3A ssDNA deaminase inhibitors, primary screen, selectivity assay for APOBEC3G inhibitor project, biochemical, FAM/TAMRA oligo cleavage fluorescence; inhibition, % at 20 µM; 0.41% of 330,000 active; recombinant A3A, FAM/TAMRA ssDNA deamination fluorescence;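 active = at least 40% inhibition at 20 µM here, with at most 30% in a related deaminase screen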
Yeast superoxide: reduction of superoxide in aged yeast, primary screen, HTS. AID 2690, 2010. S. cerevisiae aged cells, superoxide DHE fluorescence; active compounds read low. superoxide response (% of plate mean), % at 10 µM. 0.18% of 330,000 active;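 active = superoxide response under a set limit, about three screen SD below normal, cut at about 65% in these data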;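 also: yeast aged for seven days with compound at 30 °C before DHE staining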
APOBEC3G confirm: APOBEC3G deaminase inhibitor retest, confirmation, biochemical, fluorescence, single-stranded DNA substrate, single concentration; shares compounds with APOBEC3G inh; recombinant A3G ssDNA deaminase, UDG/FAM-TAMRA fluorescence; inhibition, % at 20 µM; 72% of 890 active; AID 493152, 2011;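 active = inhibition reaching a set limit in any replicate at 20 µM, the limit being 80% of the first screen's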
UDG A3G counter: E. coli UDG inhibitors, confirmation, counter-screen for APOBEC3G inhibitor project, biochemical, single concentration, fluorescence, FAM/TAMRA oligo. shares compounds with APOBEC3G inh. UDG counterscreen. inhibition, % at 20 µM. 710 tested, under 10 active;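 active = compounds giving 40% or more inhibition at 20 µM in any one of the three replicates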;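 also: inhibitors lower the FAM signal released by uracil excision and alkaline cleavage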
Numbers stand for hits; - = inactive; ? = inconclusive; . = no result shown.

SMILES	ALR H2O2 inh	APOBEC3G inh	M18AAP inhibitor	NRP1-CendR mod	A3A deaminase	Yeast superoxide	APOBEC3G confirm	UDG A3G counter
CCOC(=O)CSc1n[nH]c(=S)s1	.	86.9	-	-	-	-	72.0	-
CCOc1ccc(NC(=O)CN(C)C(=O)c2nc3nc(C)cc(C)n3n2)cc1OCC	-	-	.	-	-	-	.	.
O=C(Nc1cccc(S(=O)(=O)Nc2ccccc2F)c1)c1ccc2ccccc2n1	-	56	30	-	-	-	61	-
CCOC(=O)c1sc(=S)n(CC)c1NC(=O)CC	-	-	-	-	-	-	.	.
Cc1nn(C(=O)N2CCOCC2)c(C)c1C	-	62	-	-	-	-	-	.
Cc1ccc(C)c(NC(=O)Cn2c([N+](=O)[O-])cnc2C)c1	-	-	-	-	-	-	.	.
CCOC(=O)C1=C(COC(=O)CCOc2ccc(OCC)cc2)NC(=O)NC1C (stereo not given)	-	-	.	-	-	-	.	.
c1ccc2c(c1)OCC(c1nnc3sc(-c4ccc5c(c4)OCO5)nn13)O2 (stereo not given)	-	57	-	-	-	-	48	-
CCOC(=O)Cn1cnc2c(nnn2-c2ccc(OC)cc2)c1=O	-	-	-	-	-	-	.	.
CCOC(=O)c1ccc(S(=O)(=O)Nc2cc(S(=O)(=O)N3CCOCC3)ccc2O)cc1	-	52	.	-	-	-	27	-
O=C(CCN1C(=O)/C(=C/c2ccc(Cl)cc2)SC1=S)Nc1ccc(C(=O)O)cc1	-	40.1	-	-	-	-	-	-
COC/C=C/C1=CC2=CC(=O)C(C)(OC(=O)c3cnc4ccccc4n3)C(=O)C2=CN1c1ccc(OC)cc1 (stereo not given)	-	-	.	-	-	-	.	.
COC(=O)CSc1nc(N)c2c3c(sc2n1)C(c1ccccc1)SC(c1ccccc1)C3 (stereo not given)	-	43	-	-	-	-	-	-
c1ccc(OCc2nnc3sc(-c4cccs4)nn23)cc1	.	67.3	-	-	-	-	34.2	-
COc1ccccc1/C=C/C=N/n1c(-c2ccncc2)n[nH]c1=S	-	46.9	-	-	-	-	79.5	-
O=S(=O)(c1cccc2nsnc12)N1CCOCC1	-	-	-	-	-	-	.	.
O=C(/C=C/c1ccccc1)Nc1cccc(S(=O)(=O)Nc2ccccc2F)c1	-	71	-	-	-	-	60	-
CC(C)c1ccc(CNc2ccc([N+](=O)[O-])cn2)cc1	.	-	-	-	-	-	.	.
CCOC(=O)c1c(N)sn(-c2ccccc2C)c1=S	97	57	-	-	-	-	54	-
CSCC[C@H](N)C(=O)NC[C@H]1O[C@@H](n2cnc3c(N)ncnc32)[C@H](O)[C@@H]1O	.	-	.	-	-	-	.	.
COc1ccc(-c2nc(SCC(=O)N(CC(C)C)c3c(N)n(Cc4ccccc4)c(=O)[nH]c3=O)n[nH]2)cc1	-	-	.	-	-	-	.	.
Cc1cc(-c2n[nH]c(=S)n2-c2ccc(F)cc2)nn1C	-	63	-	-	-	-	60	-
Cc1occc1C(=O)NNC(=O)Nc1ccc(Cl)c(Cl)c1	-	-	-	-	-	-	.	.
CCn1c(N)c(C(=O)NCC2CCCO2)sc1=S (stereo not given)	99	40	-	-	-	-	67	-
COc1ccc(S(=O)(=O)Nc2nnc(C(C)(C)C)s2)cc1	-	49.8	-	-	-	-	20.4	-
SMILES	ALR H2O2 inh	APOBEC3G inh	M18AAP inhibitor	NRP1-CendR mod	A3A deaminase	Yeast superoxide	APOBEC3G confirm	UDG A3G counter
COCCCn1c(-c2ccc(Cl)cc2)n[nH]c1=S	95	49	-	-	-	-	58	-
Cc1cc(O)c(/C=N/Nc2ccccc2Cl)c(=O)o1	?	47	-	-	-	-	-	-
C=C(C)C(=O)Nc1cccc(C2=NOC3(C2)C[C@@H](C(N)=O)N(C(=O)/C(C)=C/C)C3)c1 (stereo not given in full)	-	86.2	.	-	-	-	94.6	.
COc1ccc(NS(=O)(=O)c2cc([N+](=O)[O-])ccc2N/N=C\c2c(C)[nH]c3ccccc23)cc1	-	-	-	-	-	-	.	.
CCCCN1C(=O)NC(NC(=O)c2ccco2)(C(F)(F)F)C1=O (stereo not given)	-	-	-	-	-	-	.	.
C[C@H]1CN([C@@H](C)CO)S(=O)(=O)c2ccc(Br)cc2O[C@H]1CN(C)C(=O)NC1CCCCC1	.	.	.	-	.	.	.	.
Cn1nnnc1SCC(=O)Nc1nc2c(s1)CCCC2	-	-	-	-	-	-	.	.
CCCSc1nc(O)c(C2OC(=O)c3c2ccc(OC)c3OC)c(=O)n1C (stereo not given)	?	-	-	-	-	-	.	.
CCOC(=O)c1sc(N)c(C(=O)Nc2ccccc2OC)c1C	-	51	-	-	-	-	67	-
CCN(CC(=O)Nc1ccc(Cl)c(S(=O)(=O)N(C)C)c1)CC(=O)NC(C)C	-	-	-	-	-	-	.	.
CCOC(=O)c1cc2c(=O)n3cccc(C)c3nc2n(Cc2ccco2)c1=NC(=O)c1ccc(C)cc1	.	.	.	-	.	.	.	.
COc1ccc(-c2csc(Nc3ccc(S(N)(=O)=O)cc3)n2)cc1	-	-	-	-	-	-	.	.
Cn1c(-c2cc3c(C(F)(F)F)nn(C)c3s2)n[nH]c1=S	-	53.5	-	-	-	-	77.0	-
CCCC(=O)N1CC2(C)CN(C(=O)CCC)CC(CCC)(C1)C2=O	-	-	-	-	-	-	.	.
O=C(CCCSc1ccc(Cl)cc1)Nc1cc(S(=O)(=O)N2CCOCC2)ccc1O	-	51	.	-	-	-	73	-
CCNc1nc(N)nc(Oc2ccc(OCCOc3ccccc3)nn2)n1	-	-	-	-	-	-	.	.
Cc1ccc(NNS(=O)(=O)c2ccc(C)cc2)cc1	98	69	-	28	-	-	65	-
O=C(Nc1cc(S(=O)(=O)Nc2ccc(Cl)cc2)ccc1O)c1ccc(S(=O)(=O)N2CCCCCC2)cc1	-	53	-	-	-	-	44	-
CCn1c(CSc2nc3ccccc3[nH]2)n[nH]c1=S	96	46	-	-	-	-	55	-
CCS(=O)(=O)c1ccc2oc(Nc3cc(C)cc(C)c3)nc2c1	-	-	-	-	-	-	.	.
COCC(C)NC(=O)NC(=O)c1ccc(Cl)cc1 (stereo not given)	-	-	-	-	-	-	.	.
CCN(C(=O)CSc1nc2ccc(Cl)cc2[nH]1)C1CCS(=O)(=O)C1 (stereo not given)	-	-	.	-	-	-	.	.
